# According to PubChem BioAssay (NCATS):
# Test: High-throughput drug toxicity screening in the BPDCN cell line Gen2.2 (AID 1224824);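 further: cells exposed to compounds for 48 h before reading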
# Details: Gen2.2 BPDCN cells; at 45.8 µM (top of the series) unless noted
# Method in brief: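 CellTiter-Glo luminescence read after 48 h compound exposure at 37 C defines viability; percent activity set with DMSO as 100% and bortezomib (9.2 uM final) as 0%. 500 exponentially growing cells per well, RPMI plus 10% FBS.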
row,SMILES,"cell viability, % of control (lower = more cytotoxic)"
1,CC(C)c1nn(-c2c(Cl)cccc2Cl)c2nc(Cc3ccc(OCCO)cc3)[nH]c(=O)c12,3.64%
2,CC(O)C1C(=O)N2C(C(=O)O)=C(SC3CNC(C(=O)N(C)C)C3)C(C)C12 (stereo not given),120%
3,Nc1ccn([C@@H]2O[C@H](CO)[C@H](O)C2(F)F)c(=O)n1,144%
4,CC(C)Nc1cc(C(F)(F)F)cc2nc(NC(=O)c3cccnc3)nn12,80.4%
5,C=CC(=O)Nc1cccc(Oc2nc(Nc3ccc(N4CCN(C)CC4)cc3)ncc2Cl)c1,8.16%
6,O=C(CCCCCCNC(=O)c1cnc(N(c2ccccc2)c2ccccc2)nc1)NO,5.14%
7,Cc1nc(Nc2n[nH]c3c2CN(C(=O)N[C@H](CN(C)C)c2ccccc2)C3(C)C)c2sccc2n1,0.772%
8,CC(C)(C)NC(=O)[C@H]1CN(Cc2cccnc2)CCN1C[C@@H](O)C[C@@H](Cc1ccccc1)C(=O)N[C@H]1c2ccccc2C[C@H]1O,129%
9,Cc1cc(Nc2nc(N[C@@H](C)c3ccc(F)cc3)c(C#N)cc2F)n[nH]1,218%
10,CN1CCN(Cc2ccc(NC(=O)Nc3ccc(Oc4cc(NC(=O)C5CC5)ncn4)cc3)cc2C(F)(F)F)CC1,0.71%
11,Cn1c(CNc2ccc(C(=N)N)cc2)nc2cc(C(=O)N(CCC(=O)O)c3ccccn3)ccc21,125% [at 23.2 µM]
12,O=C(CCCCCCC(=O)Nc1ccc([C@H]2O[C@@H](CSc3nc(-c4ccccc4)c(-c4ccccc4)o3)C[C@@H](c3ccc(CO)cc3)O2)cc1)NO,9.13%
13,COc1ccc(F)c(F)c1C(=O)c1cnc(NC2CCN(S(C)(=O)=O)CC2)nc1N,2.27%
14,CNC(=O)c1ccc(-c2cnc3ncc(Cc4ccc5ncccc5c4)n3n2)cc1F,48.9%
15,COc1ccc(-n2nc(C(N)=O)c3c2C(=O)N(c2ccc(N4CCCCC4=O)cc2)CC3)cc1,150%
16,CNC(=O)CN1CCC(Oc2cc3c(Nc4cccc(Cl)c4F)ncnc3cc2OC)CC1,50.7%
17,CC(C)c1cnn2c(NCc3ccccc3)cc(N[C@@H](CO)[C@H](O)CO)nc12,3.01%
18,O=C(Nc1cn[nH]c1-c1nc2ccc(CN3CCOCC3)cc2[nH]1)NC1CC1,4.46%

row,SMILES,"cell viability, % of control (lower = more cytotoxic)"
1,O=C(Nc1nc2cccc(-c3ccc(CN4CCS(=O)(=O)CC4)cc3)n2n1)C1CC1,107%
2,CN(C)c1nc(Cc2ccc(NC(=O)c3ccc4ccccc4c3)cc2)nc(Cl)c1CC(=O)O,90.6%
3,OCc1ccc(-c2ccc(-c3ccc(CO)s3)o2)s1,1.11%
4,COC(=O)C1=C(C)NC(C)=C(C(=O)OCCN2CCN(C(c3ccccc3)c3ccccc3)CC2)C1c1cccc([N+](=O)[O-])c1 (stereo not given),126%
5,CNC(=O)c1ccc(N2C(=S)N(c3cnc(C#N)c(C(F)(F)F)c3)C(=O)C23CCC3)cc1F,7.43%
6,CCc1cc2c(cc1N1CCC(N3CCOCC3)CC1)C(C)(C)c1[nH]c3cc(C#N)ccc3c1C2=O,258%
7,CC(C)c1cc(C(=O)N2Cc3ccc(CN4CCN(C)CC4)cc3C2)c(O)cc1O,29.3%
8,CC(C)c1cc(-c2n[nH]c(=O)n2-c2ccc3c(ccn3C)c2)c(O)cc1O,4.99%
9,Cc1cc(CN2CCN(c3c(Br)cnc4nc(-c5ccc(N6CCN(C)CC6)cc5)[nH]c34)CC2)no1,3.72%
10,Cc1ccc(CN2CCNCC2)cc1NC(=O)CNc1ccc(F)c(F)c1,124%
11,Nc1cccc(-c2cc3c(Oc4cccc(O)c4)ncnc3[nH]2)c1,115%
12,Cc1cc(Nc2cc(CN3CCOCC3)c3nc(C)c(Cc4ccc(Cl)cc4F)n3n2)n[nH]1,4.25%
13,Cc1c(C)n(Cc2ccc(-c3ccccc3C(=O)O)cc2)c2ccc(C(=O)N[C@@H](C)c3ccc([N+](=O)[O-])cc3)cc12,21.6%
14,CC(C)c1noc(N2CCC(COc3ccc(-c4ccc(S(C)(=O)=O)cc4)nc3)CC2)n1,87.9%
15,Nc1ncnc2c1c(-c1cccc(OCc3ccccc3)c1)cn2C1CC(CN2CCCC2)C1 (stereo not given),5.16%
16,O=C(Nc1ncc(-c2cc(C(F)F)nn2-c2c(Cl)cccc2Cl)s1)C1CC1,23.6%
17,O=C(Cc1ccc(-c2ccc(OCCN3CCOCC3)cc2)cn1)NCc1ccccc1,49.1%
